From PubChem BioAssay
Calls of active or inactive are those of the source.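 Rule for the calls, unless noted: active = inhibition at or above 50% at 10 µM; inactive = inhibition below 50%.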

Experiments:
[1] = inhibitors of TNFa-induced NFkB p65 translocation, primary screen, imaging, HUVEC, MLSMR starter and 10KST1 sets (AID 438;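 active = inhibition above 20% together with a positive visual image hit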;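 note: compound added about 3h40 before a 20 min TNFalpha stimulation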;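 for inhibition: signal is the nuclear over cytoplasmic p65 intensity ratio per well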); conditions: HUVEC TNFa-induced p65 nuclear translocation; cell count: measured here: nuclei count (cytotoxicity indicator), at 2.08 µM; inhibition: at 2 µM, stronger effect = higher value, 0% TNFa-plus-vehicle, 100% no-TNFa wells
[2] = reduction of polyQ htt aggregates in cells – imaging, exon1htt(103Q)mCFP cells, high-content imaging, primary screen (AID 483;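 active = visual image review flags a hit and inhibition of aggregation exceeds 20%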;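 note: compound exposure lasted 3 days before fixation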;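 for nuclei count: percent of the per-plate median nuclei count of sample wells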); conditions: exon1htt(103Q)mCFP cell line, aggregate imaging, at 2 µM; inhibition of aggregation: stronger effect = higher value; nuclei count: measured here: cell count, toxicity
[3] = endothelial E-selectin expression blockers – imaging, HUVEC, immunofluorescence, MLSMR starter and 10KST1 sets, primary screen (AID 487;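 active = visually confirmed hit in the image check and inhibition above 20%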;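 for inhibition: signal is fraction of cell area covered by stained E-selectin grains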;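 for nuclei count: 100% = median nuclei count of all wells on the same plate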); conditions: HUVEC TNFalpha-induced E-selectin immunofluorescence imaging, at 2 µM; inhibition: stronger effect = higher value; nuclei count: measured here: cell number, toxicity
[4] = target: Voltage-gated potassium channel subunit beta-2 (Rattus norvegicus) (UniProt P62483); assay: inhibitors of rat Kvbeta2 reductase activity – biochemical, NADPH fluorescence, primary screen (AID 622;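 active = fluorescence slope higher than the sample average by over 3 SD, cut at about -0.22 in these data, passing the limit was not always enough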;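 note: slope of raw intensity against log time taken from 70 to 1610 s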); conditions: recombinant KvBeta, 4-cyanobenzaldehyde reduction, at 10 µM, stronger effect = higher value
Voltage-gated potassium channel subunit beta-2 (Rattus norvegicus), sequence (P62483 whole entry, looked up): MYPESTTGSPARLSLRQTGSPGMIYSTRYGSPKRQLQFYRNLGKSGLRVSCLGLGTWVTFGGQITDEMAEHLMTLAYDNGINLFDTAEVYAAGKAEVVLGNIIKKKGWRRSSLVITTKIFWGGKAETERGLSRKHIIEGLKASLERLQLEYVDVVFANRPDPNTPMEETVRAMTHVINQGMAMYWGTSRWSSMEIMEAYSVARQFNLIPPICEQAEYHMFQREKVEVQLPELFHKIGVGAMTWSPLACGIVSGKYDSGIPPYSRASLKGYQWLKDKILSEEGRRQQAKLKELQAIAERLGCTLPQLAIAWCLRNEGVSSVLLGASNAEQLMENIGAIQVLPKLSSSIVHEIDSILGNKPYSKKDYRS

[5] = target: Voltage-gated potassium channel subunit beta-2 (Rattus norvegicus) (UniProt P62483); assay: enhancers of rat Kvbeta2 NADPH turnover – biochemical, NADPH fluorescence, primary screen (AID 623;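 active = NADPH fluorescence slope more negative than the mean of all samples by about 3 SD, 99.7% confidence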;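 note: fluorescence intensity change per second fitted from 20 to 320 s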); conditions: Recombinant KvBeta, NADPH fluorescence decrease slope, 10 min; at 10 µM; stronger effect = lower value
[6] = target: Alpha-2C adrenergic receptor (Homo sapiens) (UniProt P18825); assay: compounds altering alpha2C-coupled GIRK flux – cell-based, HEK293 alpha2C/GIRK1/2, thallium flux, primary screen (AID 624;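 active = fluorescence slope after compound addition differing from the mean of all screened samples at 99.7% confidence, in either direction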;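 note: slope of fluorescence ratio to pre-addition baseline per second over 15 to 24 s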); conditions: thallium flux BTC fluorescence, at 10 µM, actives lie on both sides
Alpha-2C adrenergic receptor (Homo sapiens), sequence (P18825 whole entry, looked up): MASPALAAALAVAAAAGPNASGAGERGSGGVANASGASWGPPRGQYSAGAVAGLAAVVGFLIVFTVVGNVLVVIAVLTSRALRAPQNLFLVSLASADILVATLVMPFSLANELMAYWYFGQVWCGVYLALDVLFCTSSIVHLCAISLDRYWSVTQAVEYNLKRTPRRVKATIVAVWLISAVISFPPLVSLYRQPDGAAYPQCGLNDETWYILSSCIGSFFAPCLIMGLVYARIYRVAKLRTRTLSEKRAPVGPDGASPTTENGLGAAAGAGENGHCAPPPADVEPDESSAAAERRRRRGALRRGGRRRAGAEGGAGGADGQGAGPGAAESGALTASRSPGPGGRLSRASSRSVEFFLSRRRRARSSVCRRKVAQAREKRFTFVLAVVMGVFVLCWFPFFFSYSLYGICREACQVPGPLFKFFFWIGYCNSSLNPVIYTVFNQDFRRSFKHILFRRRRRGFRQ

[7] = blockers of RIG-like receptor reporter activation – cell-based, Sendai virus stimulus, luciferase, 10K MLSCN set, TLR/RLR signaling modifier project, primary screen (AID 602276); conditions: HEK293 RL24 IRF3 luciferase reporter, at 10 µM, stronger effect = higher value;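 note: firefly luciferase from ISG56 promoter only with Renilla not read in this screen; 0% = Sendai virus plus DMSO and 100% = medium plus DMSO without virus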
[8] = TLR3 IRF3 reporter activation blockers – cell-based, poly I:C stimulus, luciferase, 10K MLSCN set, primary screen (AID 602277;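 active = inhibition of the reporter signal at or above 50%; inactive = inhibition below 50%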); conditions: HEK293-TLR3 RL24 IRF3 luciferase reporter, at 10 µM, stronger effect = higher value

SMILES: CCc1ccc(C=NC23CN4CN(CN(C4)C2)C3)s1
- cell count [1]: 319
- inhibition [1]: -14.4% (inactive)
- inhibition of aggregation [2]: -5.7% (inactive)
- nuclei count [2]: 106%
- inhibition [3]: -41.8% (inactive)
- nuclei count [3]: 122%
- fluorescence slope [4]: -0.438 (inactive)
- NADPH fluorescence slope [5]: 5.9e-05 (inactive)
- slope [6]: 0.00606 (inactive)
- inhibition [7]: -1.05% (inactive)
- inhibition [8]: -0.158% (inactive)

SMILES: COc1ccccc1NC(=O)N1CCN(c2ccccc2F)CC1
- cell count [1]: 209
- inhibition [1]: 2.5% (inactive)
- inhibition of aggregation [2]: -10.6% (inactive)
- nuclei count [2]: 99.1%
- inhibition [3]: -100% (inactive)
- nuclei count [3]: 102%
- fluorescence slope [4]: -0.388 (inactive)
- NADPH fluorescence slope [5]: -3.6e-05 (inactive)
- slope [6]: 0.00564 (inactive)
- inhibition [7]: 11.9% (inactive)
- inhibition [8]: -4.11% (inactive)

SMILES: CC(C)(C)C(=O)/C=C(\N)c1ccccn1
- cell count [1]: 404
- inhibition [1]: -5% (inactive)
- inhibition of aggregation [2]: 15.3% (inactive)
- nuclei count [2]: 89.1%
- inhibition [3]: -33.9% (inactive)
- nuclei count [3]: 108%
- fluorescence slope [4]: -0.466 (inactive)
- NADPH fluorescence slope [5]: -5.5e-05 (inactive)
- slope [6]: 0.00639 (inactive)
- inhibition [7]: -0.411% (inactive)
- inhibition [8]: 2.89% (inactive)

SMILES: Cc1oc2cc3c(C(=O)OCCN(C)C)c(C)oc3cc2c1C(=O)OCCN(C)C
- cell count [1]: 445
- inhibition [1]: -6% (inactive)
- inhibition of aggregation [2]: -22.9% (inactive)
- nuclei count [2]: 95.2%
- inhibition [3]: -44.7% (inactive)
- nuclei count [3]: 92.4%
- fluorescence slope [4]: -0.412 (inactive)
- NADPH fluorescence slope [5]: -3.3e-05 (inactive)
- slope [6]: 0.00351 (inactive)
- inhibition [7]: 48.3% (inactive)
- inhibition [8]: 99.1% (active)

SMILES: Nn1c(SCC(=O)Nc2ccc3c(c2)OCO3)nnc1C1CC1
- cell count [1]: 363
- inhibition [1]: 4.8% (inactive)
- inhibition of aggregation [2]: 0.8% (inactive)
- nuclei count [2]: 100%
- inhibition [3]: -16% (inactive)
- nuclei count [3]: 111%
- fluorescence slope [4]: -0.574 (inactive)
- NADPH fluorescence slope [5]: -5.7e-05 (inactive)
- slope [6]: 0.00672 (inactive)
- inhibition [7]: 4.52% (inactive)
- inhibition [8]: 17.1% (inactive)

SMILES: CCOC(=O)C1CCCN(C(=O)c2sc3nc(-c4ccccc4)cn3c2C)C1 (centres undefined)
- cell count [1]: 631
- inhibition [1]: 13.2% (inactive)
- inhibition of aggregation [2]: 5.7% (inactive)
- nuclei count [2]: 103%
- inhibition [3]: 67.6% (active)
- nuclei count [3]: 76.5%
- fluorescence slope [4]: -0.544 (inactive)
- NADPH fluorescence slope [5]: 1.7e-05 (inactive)
- slope [6]: 0.00524 (inactive)
- inhibition [7]: -20.7% (inactive)
- inhibition [8]: -120% (inactive)

SMILES: CCOC(=O)N1CCN(c2cc(=O)n(-c3ccccc3Cl)c(=O)[nH]2)CC1
- cell count [1]: 553
- inhibition [1]: -7.4% (inactive)
- inhibition of aggregation [2]: 12.5% (inactive)
- nuclei count [2]: 84.2%
- inhibition [3]: 15% (inactive)
- nuclei count [3]: 90.2%
- fluorescence slope [4]: -0.581 (inactive)
- NADPH fluorescence slope [5]: -4.3e-05 (inactive)
- slope [6]: 0.00703 (inactive)
- inhibition [7]: -11.4% (inactive)
- inhibition [8]: 11.8% (inactive)

SMILES: Cc1nc2ccc(S(=O)(=O)NC(C(=O)NCc3cccs3)C(C)C)cc2s1 (centres undefined)
- cell count [1]: 332
- inhibition [1]: -8.3% (inactive)
- inhibition of aggregation [2]: 24.4% (inactive)
- nuclei count [2]: 88.7%
- inhibition [3]: -28.8% (inactive)
- nuclei count [3]: 106%
- fluorescence slope [4]: -0.612 (inactive)
- NADPH fluorescence slope [5]: -5.2e-05 (inactive)
- slope [6]: 0.00687 (inactive)
- inhibition [7]: -5.51% (inactive)
- inhibition [8]: 14.4% (inactive)

SMILES: O=C(CCc1nc2ccccc2s1)OCC(=O)N1CCN(C(=O)c2ccco2)CC1
- cell count [1]: 641
- inhibition [1]: -7.6% (inactive)
- inhibition of aggregation [2]: -0.7% (inactive)
- nuclei count [2]: 100%
- inhibition [3]: -126% (inactive)
- nuclei count [3]: 128%
- fluorescence slope [4]: -0.584 (inactive)
- NADPH fluorescence slope [5]: -2.7e-05 (inactive)
- slope [6]: 0.00548 (inactive)
- inhibition [7]: 14.9% (inactive)
- inhibition [8]: 24.8% (inactive)

SMILES: O=C(Nc1ccc(F)cc1)N(CCCN1CCOCC1)Cc1cc2cc3c(cc2[nH]c1=O)OCO3
- cell count [1]: 633
- inhibition [1]: -3% (inactive)
- inhibition of aggregation [2]: -34.9% (inactive)
- nuclei count [2]: 105%
- inhibition [3]: -27.7% (inactive)
- nuclei count [3]: 114%
- fluorescence slope [4]: -0.362 (inactive)
- NADPH fluorescence slope [5]: -4.4e-05 (inactive)
- slope [6]: 0.00497 (inactive)
- inhibition [7]: 15.6% (inactive)
- inhibition [8]: 28.6% (inactive)

SMILES: CC1(C)CC(=O)C=C(NC2CCS(=O)(=O)C2)C1 (centres undefined)
- cell count [1]: 624
- inhibition [1]: 11.3% (inactive)
- inhibition of aggregation [2]: 5.8% (inactive)
- nuclei count [2]: 59.6%
- inhibition [3]: 10.6% (inactive)
- nuclei count [3]: 100%
- fluorescence slope [4]: -0.561 (inactive)
- NADPH fluorescence slope [5]: 1.2e-05 (inactive)
- slope [6]: 0.00618 (inactive)
- inhibition [7]: 15.5% (inactive)
- inhibition [8]: 39.3% (inactive)

SMILES: O=C1c2ccccc2C(Nc2cccnc2)N1Cc1ccccc1Cl (centres undefined)
- cell count [1]: 674
- inhibition [1]: -14.6% (inactive)
- inhibition of aggregation [2]: -13.6% (inactive)
- nuclei count [2]: 105%
- inhibition [3]: -37.8% (inactive)
- nuclei count [3]: 109%
- fluorescence slope [4]: -0.422 (inactive)
- NADPH fluorescence slope [5]: -4.2e-05 (inactive)
- slope [6]: 0.00424 (inactive)
- inhibition [7]: 3.6% (inactive)
- inhibition [8]: 18.3% (inactive)

SMILES: COc1ccc(C)cc1S(=O)(=O)N1CCN(S(=O)(=O)c2cc(C)ccc2OC)CC1
- cell count [1]: 427
- inhibition [1]: -0.2% (inactive)
- inhibition of aggregation [2]: -15.7% (inactive)
- nuclei count [2]: 97.4%
- inhibition [3]: 17.9% (inactive)
- nuclei count [3]: 112%
- fluorescence slope [4]: -0.536 (inactive)
- NADPH fluorescence slope [5]: -3.9e-05 (inactive)
- slope [6]: 0.00449 (inactive)
- inhibition [7]: -3.93% (inactive)
- inhibition [8]: 9.61% (inactive)

SMILES: Cc1ccc2c(c1)nnn2C1CCN(C(=O)NC23CC4CC(CC(C4)C2)C3)CC1
- cell count [1]: 471
- inhibition [1]: -9.4% (inactive)
- inhibition of aggregation [2]: 11.5% (inactive)
- nuclei count [2]: 122%
- inhibition [3]: 19.9% (inactive)
- nuclei count [3]: 98.1%
- fluorescence slope [4]: -0.423 (inactive)
- NADPH fluorescence slope [5]: -4e-05 (inactive)
- slope [6]: 0.00535 (inactive)
- inhibition [7]: 18.3% (inactive)
- inhibition [8]: 22.5% (inactive)
